This is an account of results in PMC4336329 (PLoS ONE, 2015).

About 2,200 (0.71%) of roughly 310,000 compounds showed an effect of 50% or more. Effects have a minus sign here. Shown is part of a subset that was picked to be rich in strong results.

Sequence of human ether-à-go-go-related gene (hERG) potassium channel (Q12809 whole entry, looked up): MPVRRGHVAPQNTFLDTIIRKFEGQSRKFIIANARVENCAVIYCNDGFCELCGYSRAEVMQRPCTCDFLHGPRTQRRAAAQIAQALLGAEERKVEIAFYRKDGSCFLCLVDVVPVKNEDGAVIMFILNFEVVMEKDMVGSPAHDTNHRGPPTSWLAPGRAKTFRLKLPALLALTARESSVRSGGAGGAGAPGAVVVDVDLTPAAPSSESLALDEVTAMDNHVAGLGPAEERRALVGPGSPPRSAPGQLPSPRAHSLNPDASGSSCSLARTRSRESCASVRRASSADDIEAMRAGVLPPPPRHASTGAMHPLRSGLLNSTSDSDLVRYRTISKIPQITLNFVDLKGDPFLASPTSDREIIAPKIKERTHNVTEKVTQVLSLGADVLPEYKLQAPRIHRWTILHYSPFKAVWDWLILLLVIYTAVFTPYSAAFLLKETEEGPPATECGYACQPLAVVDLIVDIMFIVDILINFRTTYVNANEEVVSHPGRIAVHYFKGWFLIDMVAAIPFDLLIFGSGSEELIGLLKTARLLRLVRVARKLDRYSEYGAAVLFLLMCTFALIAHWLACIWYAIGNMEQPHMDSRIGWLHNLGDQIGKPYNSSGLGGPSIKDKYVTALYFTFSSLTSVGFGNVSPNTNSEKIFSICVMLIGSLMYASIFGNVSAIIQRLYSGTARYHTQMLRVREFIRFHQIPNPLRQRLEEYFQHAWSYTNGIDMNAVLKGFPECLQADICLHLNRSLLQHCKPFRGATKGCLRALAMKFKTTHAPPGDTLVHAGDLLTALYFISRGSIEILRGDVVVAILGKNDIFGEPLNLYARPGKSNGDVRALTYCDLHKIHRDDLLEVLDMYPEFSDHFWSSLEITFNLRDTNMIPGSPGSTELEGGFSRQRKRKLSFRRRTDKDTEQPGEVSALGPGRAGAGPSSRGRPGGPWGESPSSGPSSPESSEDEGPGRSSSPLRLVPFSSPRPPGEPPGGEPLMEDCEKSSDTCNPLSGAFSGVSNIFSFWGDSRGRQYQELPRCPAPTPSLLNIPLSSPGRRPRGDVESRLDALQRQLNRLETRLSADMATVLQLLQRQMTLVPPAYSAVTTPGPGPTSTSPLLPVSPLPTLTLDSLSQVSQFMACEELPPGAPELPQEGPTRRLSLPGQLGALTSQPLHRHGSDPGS

For the experiment, the target named is human ether-à-go-go-related gene (hERG) potassium channel (human, UniProt Q12809). In words: primary screen, population patch clamp on CHO cells stably expressing hERG; higher = less effect of the substance. On the procedure:
Briefly, Chinese hamster ovary (CHO) cells stably expressing the hERG channel were dislodged from tissue culture flasks and dispensed into PPC plates. […] During the recording, background leak currents were estimated by a 100 ms step to -80 mV from an initial holding potential of -70 mV and subtracted from the subsequent current measurement. The campaign was conducted in two phases using slight differences in recording protocol. In the first phase, the initial voltage pulse used a 100 ms step to -30 mV from a holding potential of -70 mV, a 2 s conditioning step to +25 mV, and a 2 s test step to -30 mV. During the second phase of the screen, the potential during the conditioning step was raised to +45 mV. In both phases of the campaign, a secondary voltage pulse was applied using the same parameters as the second phase initial pulse. The initial and secondary pulses were applied in the absence of compound, and upon application of 1 μM and 10 μM test concentrations. Small molecule effects on hERG current density were quantified by […].
For `C=CCNC(=O)c1onc(CSc2cccc(OC)c2)c1C(=O)O`, the “hERG current change (%, negative = inhibition) at 1uM” value worked out at 18.7%.

As for `CCCC(C(=O)OCC)P(=O)(c1ccccc1)c1ccccc1` (stereo not shown), the “hERG current change (%, negative = inhibition) at 1uM” value came out at -0.896%.

Turning to `CC(C)c1csc(CN2CCC(N3CCC(C(=O)NCC4CCCO4)CC3)CC2)n1` (stereo not shown), the “hERG current change (%, negative = inhibition) at 1uM” value stood at 9.96%.

In the case of `CCN1C(=O)[C@H]2[C@@H](c3ccc(Cl)cc3)N3C(=O)CN(Cc4ccccc4)C(=O)[C@@]3(C)[C@H]2C1=O`, the “hERG current change (%, negative = inhibition) at 1uM” value was 10.9%.

For the compound `CC1CN(C(C)C)C(C)CC1OC(=O)c1ccccc1` (stereo not shown), the “hERG current change (%, negative = inhibition) at 1uM” value is 16.7%.

As to `Cc1ccc(C(=O)NC2CCN(C(=O)Nc3ccc(F)cc3)CC2)cc1`, the “hERG current change (%, negative = inhibition) at 1uM” value was 8.68%.

With `CCOC(=O)C1CCN(C(=O)c2sc3ncnc(N4CCC(C)CC4)c3c2C)CC1`, the “hERG current change (%, negative = inhibition) at 1uM” value was -57.3%.

In the case of `COc1ccc(C(=O)C2CCCN(Cc3cccn3-c3ccccn3)C2)c(C)c1` (stereo not shown), the “hERG current change (%, negative = inhibition) at 1uM” value is listed as -84.8%.

Turning to `O=[N+]([O-])c1ccc(N2CCN(C(=S)Nc3ccccc3)CC2)cc1`, the “hERG current change (%, negative = inhibition) at 1uM” value was 5.2%.

For `Cc1cccc2c1-c1sc(C(=O)NCCCN3CCCC(C)C3)cc1CO2` (stereo not shown), the “hERG current change (%, negative = inhibition) at 1uM” value was determined as 16.2%.

With `COc1ccc(COc2ccsc2C(=O)Nc2ccc(Cl)c(Cl)c2)cc1`, the “hERG current change (%, negative = inhibition) at 1uM” value is given as 13.6%.

Take `COc1cccc(C2CCCN2Cc2nc(CC3CC3)no2)c1` (stereo not shown): the “hERG current change (%, negative = inhibition) at 1uM” value is reported as 14.5%.

As to `C#CCn1c(=NC(=O)c2ccccc2[N+](=O)[O-])sc2cc(S(C)(=O)=O)ccc21`, the “hERG current change (%, negative = inhibition) at 1uM” value is on record as 13.3%.

Take `CC[n+]1c(/C=C2\C=C(C)CC(C)(C)C2)sc2ccccc21.[I-]`: the “hERG current change (%, negative = inhibition) at 1uM” value is recorded as -4.87%.

In the case of `O=C1C2CCCN2C(=O)N1CCCCN1CCN(c2ccc(F)cc2)CC1` (stereo not shown), the “hERG current change (%, negative = inhibition) at 1uM” value is on record as -10%.

On to `CCOS(=O)(=O)[O-].CC[n+]1c(/C=C/Nc2ccccc2)oc2ccc(OC)cc21`, for which the “hERG current change (%, negative = inhibition) at 1uM” value is -68.8%.

`CCCCCn1c(=N)n(CC(O)COc2ccccc2OC)c2ccccc21.Cl` (stereo not shown): the “hERG current change (%, negative = inhibition) at 1uM” value was -86.3%.

For `CC(C)(C)c1ccc(C(=O)NN2C(=O)CSC2=S)cc1`, the “hERG current change (%, negative = inhibition) at 1uM” value is given as 12.1%.

In the case of `Cc1ccccc1CN(C)CC(=O)Nc1ccccc1-c1ccccc1`, the “hERG current change (%, negative = inhibition) at 1uM” value came to -9.53%.

In the case of `O=c1[nH]c2ccccc2nc1-c1c[nH]c2ccccc12`, the “hERG current change (%, negative = inhibition) at 1uM” value is listed as 17.9%.

For `CCNC(=S)N1CCc2ccccc2C1`, the “hERG current change (%, negative = inhibition) at 1uM” value is recorded as 9.59%.

Take `CCc1ccc2oc(=O)cc(CN3CCN(Cc4ccccc4)CC3)c2c1`: the “hERG current change (%, negative = inhibition) at 1uM” value is reported as -17.6%.

As for `CC1(c2nnc(-c3ccncc3)o2)CC(c2cccc(Cl)c2)=NO1` (stereo not shown), the “hERG current change (%, negative = inhibition) at 1uM” value worked out at 13.4%.

Take `CCCCn1c(O)c(C(CC)=Nc2ccc(OC)cc2OC)c(=O)[nH]c1=O`: the “hERG current change (%, negative = inhibition) at 1uM” value came out at 4.73%.

Take `O=C(CN1CCN(C/C=C/c2ccccc2)CC1)NC(=O)NC1CCCCC1`: the “hERG current change (%, negative = inhibition) at 1uM” value was -69.7%.

In the case of `Cc1ccc(CN2CCN(Cc3ccncc3)CC2CCO)o1` (stereo not shown), the “hERG current change (%, negative = inhibition) at 1uM” value was -1.98%.

For the compound `COCCN(C(=O)c1csnn1)C(C(=O)NC1CCCC1)c1ccccc1F` (stereo not shown), the “hERG current change (%, negative = inhibition) at 1uM” value is recorded as 12.6%.

As for `CCOc1ccc(-n2c(-c3ccc(Cl)cc3)c[n+]3c2SCC3)cc1.[Br-]`, the “hERG current change (%, negative = inhibition) at 1uM” value was -60.8%.
